This is a sample that favours compounds with a hit; in the whole collection about 7.3% have one here.
NPC1 prom act – NPC1 promoter activation; Huh7 NPC1 promoter luciferase reporter, 24 h; Potency, µM (top dose mostly 9.22 µM), for inactives: at the top dose activation, most hits filed as activators; 320,000 compounds, 2.4% hits; also: % of control where 0% means no effect; nearly all actives have a fitted effect of over 60% in size
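Quantitative HTS used a cell-based reporter: Huh7 cells stably bearing the NPC1 promoter upstream of luciferase were treated with compounds for 24 h, and promoter activation was read as luminescence.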
Rab9 prom act – activators of Rab9 promoter; 320,000 compounds, 2.8% hits; Potency, µM (doses to about 9.22 µM), for inactives: at the highest dose activation, negative = inhibition, actives largely listed as activators; Huh7 Rab9 promoter-luciferase reporter, luminescence, 24 h; also: % of control where 0% means no effect; nearly all actives have a fitted effect of over 60% in size
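Luciferase signal after 10 min detection reagent at ambient indicates Rab9 promoter upregulation; stably transfected Huh7 cells were treated 24 h with compound in DMSO at 37 °C, 5% CO2.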
Luc counter – counter-screen: inhibitors of Kinase-Glo firefly luciferase; 200,000 compounds, 0.28% hits; Potency, µM (doses to about 38.3 µM), for the others: top-dose activity change, negative = inhibition, most hits filed as inhibitors; Q27757; Kinase-Glo luciferase, ATP luminescence, 8 min; also: % is scaled to controls: 0 for no effect and ±100 for the full control effect; nearly all actives have a fitted effect of over 60% in size
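Inhibition of Kinase-Glo luciferase light generation was assessed at 10 uM ATP in pH 7.2 imidazole buffer, with luminescence measured after eight minutes at ambient temperature.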
SMN2 splice enh – enhancers of SMN2 splice variant expression; HEK293 SMN2-luciferase splicing reporter, luminescence, 30-36 h; Potency, µM (titrated, usually from 46.1 µM), without a hit: top-dose activity change, positive = activation, usual class: activators; 210,000 compounds, 2.8% hits; AID 1458; also: % of control where 0% means no effect; nearly all actives have a fitted effect of over 55% in size
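HEK293 cells carry an SMN2 minigene-luciferase reporter in which exon 7 inclusion puts luciferase in frame. Cells were seeded at 2000 cells/well, attached for 10-12 hours, then exposed to compounds for 30-36 hours at 37C before ONE-Glo luminescence.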
FLuc modulator – firefly luciferase modulation, counter-screen for miR-21 project; purified FLuc, Km substrates, luminescence inhibition; AID 588342; Potency, µM (top dose mostly 57.5 µM), without a hit: at the highest dose activity change, negative = inhibition, most hits filed as inhibitors; 360,000 compounds, 6.9% hits; P08659;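 also: plate controls were vehicle for no effect and reference inhibitor for full effect; nearly all actives have a fitted effect of over 55% in size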
Target sequence (P08659 whole entry, looked up): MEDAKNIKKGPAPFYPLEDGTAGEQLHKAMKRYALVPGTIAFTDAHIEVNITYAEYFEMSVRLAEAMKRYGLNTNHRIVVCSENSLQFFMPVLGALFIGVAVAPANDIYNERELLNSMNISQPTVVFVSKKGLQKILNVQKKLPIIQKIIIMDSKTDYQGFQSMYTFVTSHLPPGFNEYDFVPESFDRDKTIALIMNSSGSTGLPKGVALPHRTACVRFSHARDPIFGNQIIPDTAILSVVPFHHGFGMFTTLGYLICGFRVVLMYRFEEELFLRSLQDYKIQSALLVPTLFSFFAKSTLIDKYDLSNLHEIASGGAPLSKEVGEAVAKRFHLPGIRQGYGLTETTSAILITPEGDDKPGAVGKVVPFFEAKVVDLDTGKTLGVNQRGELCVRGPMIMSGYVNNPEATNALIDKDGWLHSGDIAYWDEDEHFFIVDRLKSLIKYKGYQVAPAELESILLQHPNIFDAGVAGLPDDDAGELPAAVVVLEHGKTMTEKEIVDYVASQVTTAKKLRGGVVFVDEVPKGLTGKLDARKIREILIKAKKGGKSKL
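Purified P. pyralis luciferase (10nM final) with 10uM D-luciferin and 10uM ATP (Km levels) in 50mM Tris acetate pH 7.5, 10mM Mg acetate, 0.01% Tween-20, 0.05% BSA; qHTS 6-point titration, ~60 µM downward; luminescence read.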
Numbers without * were called inactive; ? = inconclusive; nt = no result given; [ ] = another dose, or the depositor's remark. Calls follow the shape of the dose curve; as a rule, active = well fitted curve in the direction sought with a large enough effect; inconclusive = small, poorly fitted or top-dose-only effect, or another doubt; inactive = no such curve, though single readings can be large; an effect the other way counts as inactive or inconclusive. Potency is read from the fitted curve at half-maximal effect.

SMILES	NPC1 prom act	Rab9 prom act	Luc counter	SMN2 splice enh	FLuc modulator
Cc1cc(C(=O)Nc2ccc(Br)cc2)cs1	?	0.63µM*	nt	nt	19µM*
O=C(c1cc(-c2ccccc2O)on1)N1CCc2ccccc2C1	-5%	6%	0%	21%	?
Cc1cc(=O)[nH]c(/N=C(\N)Nc2ccc(Cl)cc2)n1	nt	nt	-1%[7.66 µM]	0%[9.22 µM]	nt
COc1ccc(/C=N/n2c(N)nc3ccccc32)cc1OC	?	26%	-8%	29%	5.4µM*
Cc1c(C(=O)Oc2cccc3ccccc23)cnn1-c1ccccc1	22%	?	-6%	?	9.5µM*
O=C1C=CC2=C3c4cc(O)c(O)cc4C[C@]3(O)COC2=C1	nt	nt	-2%	-8%	nt
Cn1c(=O)cc(OCC(=O)NC2CCCCC2)c2ccccc21	-5%	-2%	-1%	11%	3%
C/C(=N\NC(=O)c1cc(Cl)ccc1O)c1ccc(Br)s1	4µM*	3.5µM*	-1%	4µM*	6.7µM*
CC(C)(C)Cc1nnc(NC(=O)c2ccc3c(c2)OCO3)s1	2.2µM*	2.2µM*	nt	nt	?
CCCOc1ccc(-c2nnc(-c3ccncc3)o2)cc1	3.5µM*	?	-12%	?	4.8µM*
Cc1cc(=O)n2[nH]c(=O)c(N=Nc3ccccc3)c2[nH]1	-1%	-2%	-10%	-4%	?
Cc1ccc(-n2ncc3c(NCc4ccccc4)ncnc32)cc1	3.5µM*	?	nt	nt	-19%
COc1cccc(C(=O)Nc2ccc3nc4n(c(=O)c3c2)CCCC4)c1	26%	?	nt	nt	17µM*
CCn1cc(C(=O)NCCCN2CCC(C)CC2)c(=O)c2cc(S(=O)(=O)N3CCCC3)ccc21	-3%	-6%	-2%	-7%	-2%
Cc1ccccc1C(=O)Nc1ccc(C(=O)OCc2cc(=O)n3c4c(sc3n2)CCCC4)cc1	nt	nt	nt	nt	5%
Cc1cc2c(cc1S(=O)(=O)Nc1cccc(C(F)(F)F)c1)OCCN2C	nt	nt	nt	nt	2%
CCOc1ccc(CCNS(=O)(=O)c2c(C)nc3sc(C)cn3c2=O)cc1OCC	nt	nt	nt	nt	0%
CCOc1cc(/C=N/NC(=O)c2cc3c(ccc4ccccc43)o2)ccc1O	3%	2%	nt	nt	?
Cc1ccsc1C(=O)NCCc1c[nH]c2ccccc12	?	?	nt	nt	19µM*
CC(=O)c1ccc(NC(=O)CSc2nccn2Cc2ccco2)cc1	nt	nt	nt	nt	17µM*
CCCN(CCC)S(=O)(=O)c1ccc2c(c1)N(CC(=O)NCc1ccc(F)cc1Cl)C(=O)CS2	nt	nt	nt	nt	-7%
N#Cc1c(NC(=O)c2cnn3cccnc23)sc2c1CCCC2	?	?	-7%	19%	?
COc1ccc(Cl)cc1C(=O)Nc1ccc2nc3n(c(=O)c2c1)CCCC3	-1%	6%	nt	nt	-14%
O=[N+]([O-])c1cccnc1N1CCCCC1	-3%	0%	-4%	-9%	-3%
COc1cccc(Nc2ncc3nc(-c4cc(F)cc(F)c4)c(=O)n(CCC#N)c3n2)c1	nt	nt	-3%	-15%	nt
SMILES	NPC1 prom act	Rab9 prom act	Luc counter	SMN2 splice enh	FLuc modulator
Cc1ccc(/C=C/C(=O)Nc2ccc(Cl)cc2Cl)cc1	nt	nt	nt	nt	-1%
Oc1ccc2ccccc2c1N=Nc1ccccn1	?	-27%	-6%	-79%	15µM*
COC(=O)c1c(C)oc2ccc(N(C(=O)c3ccncc3)S(=O)(=O)c3c(C)cc(C)cc3C)cc12	nt	nt	nt	-38%	-7%
Brc1ccccc1-n1nnc(-c2ccnc3ccccc23)n1	2%	19%	nt	nt	17µM*
Cc1cccc(NCc2nc3ccccc3n2CCOc2ccccc2C)c1	nt	nt	nt	-41%	1%
COc1cccc(Nc2ncnc3sc(C)cc23)c1	26%	?	nt	nt	17µM*
CCCCCCCCCCCC(CC1OC(=O)C1CCCCCC)OC(=O)C(CC(C)C)NC=O (configuration not stated)	nt	nt	-2%	2%	nt
COc1ccc(Cl)cc1NC(=O)C(=O)N/N=C/c1cc(C)n(-c2ccc(C)cc2)c1C	-3%	-1%	-4%	9%	3.4µM*
CCCc1noc(-c2ccc(-c3ccccc3)cc2)n1	1.6µM*	1.6µM*	-9%	?	1.5µM*
Cc1cccc(NC(=O)Nc2cccc3ccccc23)c1	-1%	-7%	nt	nt	5%
CCN(C(=O)CSc1nc2ccccc2n1CC(=O)Nc1ccc(F)cc1F)c1ccccc1	nt	nt	nt	nt	-10%
CC(=O)Nc1nc(C)cs1	-5%	0%	0%	-7%	-2%
C=CCNc1oc(-c2ccc(OC)cc2)nc1C#N	?	2.8µM*	7%	?	8.5µM*
O=C(N/N=C/c1cc2c(cc1Cl)OCO2)c1ccc2c(c1)OCCO2	4%	19%	nt	nt	7.6µM*
CC(=O)N1c2ccc(S(=O)(=O)NCCc3cccc(C)c3)cc2CC1C (configuration not stated)	nt	nt	nt	nt	-11%
COc1ccc(Nc2nc(C)nc(N)c2S(=O)(=O)c2ccccc2)cc1	nt	nt	nt	6%	4%
O=C(CNC(=O)C1CCCCC1)Nc1ccc(F)c(Cl)c1	-8%	-1%	0%	18µM*	2%
O=C(O)c1sc2cccc(Cl)c2c1Cl	0%	2%	-1%	nt	5.4µM*
CC(C)(C)c1ccc(-c2noc(-c3ccno3)n2)cc1	1.3µM*	1.4µM*	nt	nt	1.9µM*
O=C(NCc1ccccn1)Nc1ccccc1	?	1.6µM*	-28%	nt	13µM*
NC(=O)c1ccccc1NC(=O)c1ccc2c(c1)OCO2	1µM*	1.8µM*	nt	nt	7.6µM*
O=C(NC1=NCCS1)c1cccs1	4%	16%	1%	28µM*	-19%
Nc1ccccc1C(=O)NCc1ccc(F)cc1	0%	-1%	-3%	1%	-1%
COC(=O)c1cccc(NC(=O)/C=C/c2ccc3c(c2)OCO3)c1	2.8µM*	2.5µM*	-8%	-94%	1.3µM*
COc1ccc(/C=N/Nc2nc3ccccc3[nH]2)cc1OC	?	?	-6%	1%[1.84 µM]	7.6µM*
SMILES	NPC1 prom act	Rab9 prom act	Luc counter	SMN2 splice enh	FLuc modulator
O=C(N/N=C/c1ccc2nccnc2c1)c1ccc(Br)cc1	-1%	-1%	nt	nt	?
COc1ccc(NC(=O)/C(C#N)=C/c2ccc(Br)o2)cc1	10%	18%	-1%	?	-11%
COCc1nnc(NC(=O)c2cc3ccccc3o2)s1	?	?	nt	nt	19µM*
COc1ccc(-c2nc(C3CCCCC3)no2)cc1OC	?	2µM*	-8%	23%	15µM*
COc1ccc(N2CCN(C(=O)CCn3cnc4onc(-c5ccc(F)cc5)c4c3=O)CC2)cc1	nt	nt	nt	nt	-9%
COc1ccc(/C(N)=N/OC(=O)c2ccc3c(c2)OCO3)cc1	?	?	-5%	11µM*	2.1µM*
COc1ccc(NC(=O)C2CCN(C3=NS(=O)(=O)C(c4ccc(C)c(C)c4)=C3C)CC2)cc1OC	nt	nt	nt	nt	1%
CCOc1ccc(CCNC(=O)c2nn(-c3ccc(OC)cc3)c(=O)c3c2c2ccccc2n3C)cc1OCC	nt	nt	nt	-13%	-2%
Cc1csc(SCC(=O)Nc2nc(-c3ccccc3)cs2)n1	13%	20%	2%	16%	-12%
CCOC(=O)C1CCN(CCC(=O)Nc2ccc(Br)c(C)c2)CC1	4%	2%	nt	3%	0%
